CYP2C9 inhib: blockers of cytochrome P450 2C9 activity – biochemical, luminescence, ADME assay, primary screen | P11712 | CYP2C9 Supersomes, luciferin-H conversion | inhibition, % at 5 µM | 96,000 compounds, 20% hits | AID 777, 2007;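 active means blocking of liver enzyme CYP2C9 beyond about 50% at 5 µM, limit read from the data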
CYP2C19 inh: blockers of cytochrome P450 2C19 activity – biochemical, luminescence, ADME assay, primary screen | P33261 | CYP2C19 Supersomes, luciferin-H EGE luminescence, 30 min | inhibition, % at 5 µM | 96,000 compounds, 21% hits | AID 778, 2007;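 active means CYP2C19 inhibition above a set limit at 5 µM in the primary screen, cut at about 50% in these data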;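 further: plate controls were negative control wells for no effect and 2.5 mM tranylcypromine positive control for full effect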
Target sequence (P33261 whole entry, looked up): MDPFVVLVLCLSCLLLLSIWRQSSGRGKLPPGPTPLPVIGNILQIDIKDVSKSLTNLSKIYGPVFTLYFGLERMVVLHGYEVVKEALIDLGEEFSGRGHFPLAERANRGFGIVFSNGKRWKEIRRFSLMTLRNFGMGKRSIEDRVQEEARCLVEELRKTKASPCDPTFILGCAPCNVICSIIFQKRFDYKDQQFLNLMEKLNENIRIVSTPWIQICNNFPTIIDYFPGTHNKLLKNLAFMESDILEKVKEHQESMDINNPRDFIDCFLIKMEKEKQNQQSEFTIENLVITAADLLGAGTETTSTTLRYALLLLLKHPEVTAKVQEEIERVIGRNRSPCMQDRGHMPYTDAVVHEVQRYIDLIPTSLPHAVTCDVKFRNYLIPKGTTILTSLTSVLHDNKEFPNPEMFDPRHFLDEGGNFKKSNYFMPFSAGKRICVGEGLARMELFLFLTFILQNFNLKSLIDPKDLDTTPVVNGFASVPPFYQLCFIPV
CYP2C9 activ: human CYP2C9 activators, primary screen, biochemical, luminescence. recombinant CYP2C9, luciferin-H conversion; active compounds read high; factor 1 = untreated enzyme, 0 = blocked. activation factor at 5 µM. AID 1024, 2008. 96,000 compounds, 1.4% hits;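 active means activation factor of 2 or more for CYP2C9 at a 5 µM dose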;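 further: 0 = sulfaphenazole-blocked wells and 1 = vehicle-only wells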
CYP2C19 activ: human CYP2C19 activators, primary screen, biochemical, luminescence. Cytochrome P450 2C19 (Homo sapiens), P33261. recombinant CYP2C19, luciferin-H EGE luminescence; active compounds read high; 0 = fully inhibited enzyme, 1 = untreated enzyme. activation factor at 5 µM. 96,000 tested, under 10 active. AID 1025, 2008;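 active means activation factor of at least 2 at 5 µM in the primary screen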;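 further: 0 = wells with 2.5 mM tranylcypromine and 1 = vehicle-only wells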
Numbers without * were called inactive. Rows were chosen to be rich in hits. Some 31% of all compounds tested hit in one or more screens of this group.

SMILES | CYP2C9 inhib | CYP2C19 inh | CYP2C9 activ | CYP2C19 activ
CN(Cc1nc(-c2ccccn2)no1)S(=O)(=O)c1ccc(Br)cc1 | 60.6* | 60.6* | 0.4 | 0.4
Clc1ccc2[nH]c3c(NCCN4CCOCC4)ncnc3c2c1 | -15.0 | -10.4 | 1.1 | 1.1
O=C(Nc1ccc(N2CCOCC2)cc1)c1cn2ccccc2n1 | 33.8 | 60.0* | 0.7 | 0.4
CCC(Sc1nc(-c2ccccc2)c(C#N)c(=O)[nH]1)C(=O)Nc1cc(C)on1 (stereo unspecified) | 82.9* | -5.8 | 0.2 | 1.1
O=C(CCl)NCc1c(Cl)cccc1-n1cccc1 | -1.1 | 15.7 | 1 | 0.8
CC(C)CCN1CC(O)=C(c2nc(-c3ccc(Cl)cc3)cs2)C1=N | 22.0 | 11.5 | 0.8 | 0.9
C/C(=N\NC(=O)c1c(Cl)c(C)nn1C)c1cccc(NC(=O)COc2ccccc2)c1 | 43.0 | 27.8 | 0.6 | 0.7
CC(=O)c1cccc(NC(=O)CN(Cc2ccccc2)S(C)(=O)=O)c1 | 37.5 | 75.6* | 0.6 | 0.2
COc1ccccc1NC(=O)c1c(NC(=O)c2ccco2)sc2c1CCC2 | 64.1* | 18.0 | 0.4 | 0.8
COc1ccc(CCNC2CC(=O)N(CCc3ccccc3)C2=O)cc1OC (stereo unspecified) | 15.8 | 60.2* | 0.8 | 0.4
C=CCNC(=S)N1CCN(CCN=CC2=C(O)CC(c3cccs3)CC2=O)CC1 (stereo unspecified) | -5.9 | -0.2 | 1.1 | 1
COc1ccc(OC)c(NC(=O)Nc2ccc(Cl)cc2)c1 | 12.2 | 29.1 | 0.9 | 0.7
CC(C)CC(OC(=O)c1cccs1)C(=O)NCc1cccs1 (stereo unspecified) | 92.2* | 95.3* | 0.1 | 0
COC(=O)C(NNc1ccccc1C)(NC(=O)c1ccc(F)cc1)C(F)(F)F (stereo unspecified) | 53.8* | 78.9* | 0.5 | 0.2
CSc1nc2sc3c(c2c2nnnn12)CCCC3 | 21.9 | 10.1 | 0.8 | 0.9
CCOC(=O)C1=C(CSc2nncn2C)NC(=O)NC1c1cc(OCC)ccc1OCC (stereo unspecified) | -23.2 | -17.2 | 1.2 | 1.2
CCn1c(SCC(=O)OC2CCCCC2)nnc1-c1ccncc1 | 41.3 | 88.2* | 0.6 | 0.1
COC(=O)c1ccccc1S(=O)(=O)N(Cc1ccco1)Cc1cc2cc(OC)ccc2[nH]c1=O | 45.3 | 68.2* | 0.5 | 0.3
Cc1nn(Cc2ccc(Cl)cc2)c(C)c1NC(=O)c1noc2c1CCc1ccccc1-2 | -7.5 | -1.1 | 1.1 | 1
O=C(CC1CCCCC1)N1CCN(c2ccccn2)CC1 | 61.5* | 53.7* | 0.4 | 0.5
CN(CC(=O)O/N=C(\N)c1ccccn1)S(=O)(=O)c1cc(Cl)ccc1Cl | -54.3 | 14.3 | 1.5 | 0.9
Cc1ccc(-c2csc(/C(C#N)=C(\O)CN3CCN(C(=O)c4ccco4)CC3)n2)cc1 | 47.7 | 0.7 | 0.5 | 1
CCSc1nc(C)cc(Oc2ccc(=O)n(C)n2)n1 | -0.1 | 11.2 | 1 | 0.9
COc1ccc(-c2[nH]ncc2/C=C(\C#N)C(=O)NC2CC2)cc1 | 52.0* | 53.6* | 0.5 | 0.5
COc1ccc(-c2cc(C(F)F)n3ncc(C(=O)N4CCSCC4)c3n2)cc1 | 76.0* | 39.6 | 0.2 | 0.6
SMILES | CYP2C9 inhib | CYP2C19 inh | CYP2C9 activ | CYP2C19 activ
CC(=O)Nc1cccc(-c2csc(NCc3ccco3)n2)c1 | 39.3 | 48.2 | 0.6 | 0.5
CC(C)(C)c1[nH]nc2c1C(c1cccnc1)C(C#N)=C(N)O2 (stereo unspecified) | 28.6 | 22.0 | 0.7 | 0.8
COc1ccccc1Oc1nc(-c2ccccc2)cc(C)c1S(C)(=O)=O | 12.3 | 10.0 | 0.9 | 0.9
CC(=O)C1=C(c2ccccc2)NC(=O)NC1c1ccccc1OCC#N (stereo unspecified) | -8.6 | -4.9 | 1.1 | 1
CC(NC(=O)OCc1ccccc1)C(=O)N1CC(O)CC1C(=O)O (stereo unspecified) | -16.4 | -16.0 | 1.2 | 1.2
Cc1ccccc1Cn1cc(/C=N/n2cnnc2)c2ccccc21 | 74.5* | 91.1* | 0.3 | 0.1
CCNC(=S)NNC(=O)Nc1ccccc1 | -11.7 | 17.7 | 1.1 | 0.8
O=C(Cc1ccc(-n2cccc2)cc1)N1CCc2ccccc21 | 11.3 | 58.6* | 0.9 | 0.4
Oc1c(Cl)cc(Cl)cc1C(C#Cc1ccccc1)N1CCOCC1 (stereo unspecified) | 67.0* | 23.8 | 0.3 | 0.8
OC(CN1CCN(c2ccccc2)CC1)c1c[nH]c2ccccc12 (stereo unspecified) | 4.7 | 56.7* | 1 | 0.4
CCn1nnc(NC(=O)c2ccccc2Br)n1 | 4.4 | 2.1 | 1 | 1
CS(=O)(=O)N(CCc1ccccc1)CC(=O)NCc1ccco1 | 11.6 | 65.5* | 0.9 | 0.3
O=C1c2oc3ccc(F)cc3c(=O)c2C(c2ccccc2)N1CC1CCCO1 (stereo unspecified) | 62.5* | 18.7 | 0.4 | 0.8
COc1ccc(NC(=O)Nc2cc(C)ccc2OC)cc1 | 38.6 | 94.9* | 0.6 | 0.1
O=C(CSC1=Nc2ccccc2C2=NC(CC(=O)NCc3ccco3)C(=O)N12)NCC1CCCO1 (stereo unspecified) | -2.5 | -9.1 | 1 | 1.1
CCOC(=O)c1cc2sc(C)cc2n1CCCN1C(=O)c2ccccc2C1=O | 56.8* | 13.5 | 0.4 | 0.9
O=C(COC(=O)C1CCC1)Nc1ccc(Oc2ccccc2)cc1 | -37.8 | 55.0* | 1.4 | 0.4
Cc1cc(C)c(S(=O)(=O)N(C)Cc2cnn(C)c2)c(C)c1 | -97.0 | 87.6* | 2* | 0.1
COc1ccc(NC(=O)C(=O)N/N=C/c2cc(C)n(-c3cccc(Cl)c3Cl)c2C)c(OC)c1 | 32.6 | 72.3* | 0.7 | 0.3
Cc1ccc(Cn2c(SCC(C)C)nc3c2c(=O)n(C)c(=O)n3C)cc1 | 5.1 | 26.7 | 0.9 | 0.7
Cc1c(Cl)c([N+](=O)[O-])nn1CCCC(=O)Nc1sc2c(c1C#N)CCC2 | 34.8 | -12.0 | 0.7 | 1.1
COc1ccc(-c2nc(-c3ccncc3)no2)cc1OC | 59.5* | 88.2* | 0.4 | 0.1
S=C1NC(c2ccccc2)N2C(=S)NC(c3ccccc3)N12 (stereo unspecified) | 77.6* | 93.6* | 0.2 | 0.1
COC(=O)\C(C(C)=O)=C(/C=C/C=C/C=C/N(C)C)N(C)C | 7.4 | 0.1 | 0.9 | 1
COc1ccc(C(CC(=O)c2ccccc2)S(=O)(=O)c2ccc(C)cc2)cc1 (stereo unspecified) | 13.1 | 26.5 | 0.9 | 0.7
COc1ccc(Cn2nnnc2C(c2cccs2)N2CCOCC2)cc1 (stereo unspecified) | 55.9* | 86.3* | 0.4 | 0.1
Clc1ccc(CN2CCCCCCC2)cc1Cl | -5.5 | 84.8* | 1.1 | 0.2
O=C1c2ccccc2NC(c2ccc(F)cc2)N1Cc1ccco1 (stereo unspecified) | 67.7* | 53.0* | 0.3 | 0.5
CN(C)C(C(=O)NC1CCCCC1)c1ccc(Cl)cc1 (stereo unspecified) | 29.1 | 56.1* | 0.7 | 0.4

Screening results from PubChem BioAssay.
